Each structure is given as a SMILES string. The panel holds about 83,000 compounds, 20% with a hit somewhere; the sample as a whole holds those more often.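 The test compound was applied at a single concentration to cells in 96-well plates for 48 hours, and percent growth was recorded.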 Unmarked numbers belong to inactive results. Activity calls are given as the source filed them. The calls were made as follows: active = growth percent below 10; inactive = the rest.

This assay relates to NCI-H23 lung. Nature of the assay: NCI-60 one-dose screen, 48 h (100 = growth as untreated, 0 = no growth, -100 = all killed). Conditions: 10 µM unless noted.
In the case of `COc1ccc(/C=C/C(=O)N2CCC(O)CC2)cc1OC1CCCC1`, the growth was 103%.

Regarding `CCCCOC(=O)C1OC(Oc2ccc3c(C)cc(=O)oc3c2)[C@@H](OC(C)=O)C(OC(C)=O)C1OC(C)=O` (stereo not given in full), the growth is 99.9%.

Take `CC(=O)OC[C@H](O)[C@@]1(O)CC[C@H]2[C@@H]3CCC4=CC(=O)CC[C@]4(C)[C@H]3[C@@H](O)C[C@@]21C`: the growth is 103%.

With `CCOC(=O)c1[nH]c2cc(Cl)ccc2c1[C@@H](C(=O)NC(C)(C)C)N(CC)C(=O)CCCCC#Cc1cccc2c1CN(C1CCC(=O)NC1=O)C2=O` (stereo not given in full), the growth was 59.4%.

Consider `O=c1oc2ccccc2cc1-c1csc(N=Nc2c(O)[nH]c3ccc(Cl)cc23)n1`, for which the growth is 101%.

Turning to `CCN1CCN(c2nc3ccccc3c3c(=O)c4cc(F)ccc4sc23)CC1`, the growth is 85.6%.

In the case of `COc1cc2oc(-c3ccc(O)cc3)cc(=O)c2c(O)c1I`, the growth is 99.6%.

As to `COc1ccc(NS(=O)(=O)c2ccc(-c3cnc(C4CC4)o3)cc2)cc1`, the growth was 71.9%.

Consider `O=C(N/N=C(\CS(=O)(=O)c1ccccc1)c1cc2cc(Br)ccc2oc1=O)c1ccccc1`, for which the growth is 101%.

With `C[C@]1(CO)C[C@@H](O)C[C@]2(C)[C@@H]1CC[C@@]13C[C@@H]4[C@@H](C[C@H]12)[C@]4(C)C3`, the growth is 108%.

Take `O=C(NC1CC1)c1cc2n(n1)CC(c1ccccc1)N2` (stereo not given): the growth was 100%.

For `Cc1cccc2c(=O)c3c(sc12)c(NCCNCCO)nc1ccccc13`, the growth was 55.3%.

Take `COC(=O)[C@@]12CC[C@@H](C)[C@]3(C[C@@H](c4ccoc4)OC3=O)[C@H]1CC[C@@H]1O[C@@]12C`: the growth was 96.1%.

With `O=C1c2c(c3c4cc(Br)ccc4[nH]c3c3ccc4ccccc4c23)C(=O)N1O`, the growth was 95.7%.

With `NS(=O)(=O)c1ccc(C(=O)N/N=C(\CS(=O)(=O)c2ccccc2)c2cc3cc(Br)ccc3o2)cc1`, the growth was 80.7%.

For `O=c1oc2ccccc2cc1-c1csc(N=Nc2c(O)[nH]c3ccc(Br)cc23)n1`, the growth was 98.6%.

On to `O=C(N/N=C/c1ccc(OC(F)F)c(OC2CCCC2)c1)c1cnn2c1NC(c1ccccc1)C2` (stereo not given), for which the growth is 97.5%.

As to `COc1ccc(/C=N/NC(=O)c2cnn3c2NC(c2ccccc2)C3)cc1OC1CCCC1` (stereo not given), the growth was 98.8%.

Regarding `CCCCCCCC/C=C\CCCCCCCCOc1cccc(CC(=O)NCC[N+]2(C)CCOCC2)c1`, the growth is 90.4%.

With `COC(=O)c1c2c(c(C)[n+]([O-])c1C)C(=O)C(NCc1ccc(O)cc1)=CC2=O`, the growth is -57.4% (active).

Turning to `COc1c(O)c2c3c(c1OC)-c1ccccc1CC3N(S(=O)(=O)c1ccc(C)cc1)CC2` (stereo not given), the growth was 41.2%.

On to `COc1cc(/C=N/NC(=O)c2cnn3c2NC(c2ccccc2)C3)ccc1OC1CCCC1` (stereo not given), for which the growth was 50%.

Consider `CCOC(=O)c1cnn(CC(O)c2ccc(F)cc2)c1NC(=O)Nc1ccccc1F` (stereo not given), for which the growth is 98.4%.

Regarding `CCCN1CCN(c2ccc3nc(-c4ccc5nc(-c6ccc(C(F)(F)F)cc6)[nH]c5c4)[nH]c3c2)CC1`, the growth is -77.1% (active).

As to `CCCCCCCC/C=C\CCCCCCCCOc1cccc(CC(=O)NCC[N+](C)(C)C)c1`, the growth is 83.1%.

With `NC(=S)N/N=C1\c2ccccc2-c2c(F)c(F)c(F)c(F)c21`, the growth was 72.4%.

`COc1cc(/C=C/C(=O)CC(=O)/C=C/c2cc(Br)c(OC)c(OC)c2)cc(Br)c1OC`: the growth was 100%.

For the compound `COc1cccc2c(=O)c3c(sc12)c(NCCN(C)C)nc1ccccc13`, the growth is 32.4%.

Take `Cc1cccc2c(=O)c3c(sc12)c(NCCCN)nc1ccccc13`: the growth is 47.8%.

As for `O=C(c1ccc2ncc(-c3nc(NC4CC4)ncc3F)n2c1)N1CCOCC1`, the growth is 42.5%.

Consider `O=S(=O)(Nc1ccccc1Cl)c1ccc(-c2cnc(C3CC3)o2)cc1`, for which the growth was 39.9%.

As to `O=c1oc2ccccc2cc1-c1csc(N/N=C/c2cc3ccccc3nc2Cl)n1`, the growth is 99.8%.

Regarding `CCCCCCCC/C=C\CCCCCCCCOc1cccc(CC(=O)NCC[N+]2(C)CCCC2)c1`, the growth is 75.9%.

With `CCC(C)Oc1cc(/C=N/NC(=O)c2cnn3c2NC(c2ccccc2)C3)ccc1OC` (stereo not given), the growth is 58%.

On to `Cl.Fc1c[c-]c(-c2ccccn2)c(F)c1.[Pt].c1ccc([PH+](CC[PH+](c2ccccc2)c2ccccc2)c2ccccc2)cc1`, for which the growth was -77.2% (active).

The values are drawn from PubChem BioAssay (NCI).
